GPR151 ag: activates the human receptor GPR151. AID 1508602. PathHunter beta-arrestin GPR151 cells, luminescence. Q8TDV0. activation, % at 11.2 µM. 650,000 tested, 1% active; in the data active means activation above about 4.9%;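 further: 0% = median of compound wells and 100% = cells with positive control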
Target sequence (Q8TDV0 whole entry, looked up): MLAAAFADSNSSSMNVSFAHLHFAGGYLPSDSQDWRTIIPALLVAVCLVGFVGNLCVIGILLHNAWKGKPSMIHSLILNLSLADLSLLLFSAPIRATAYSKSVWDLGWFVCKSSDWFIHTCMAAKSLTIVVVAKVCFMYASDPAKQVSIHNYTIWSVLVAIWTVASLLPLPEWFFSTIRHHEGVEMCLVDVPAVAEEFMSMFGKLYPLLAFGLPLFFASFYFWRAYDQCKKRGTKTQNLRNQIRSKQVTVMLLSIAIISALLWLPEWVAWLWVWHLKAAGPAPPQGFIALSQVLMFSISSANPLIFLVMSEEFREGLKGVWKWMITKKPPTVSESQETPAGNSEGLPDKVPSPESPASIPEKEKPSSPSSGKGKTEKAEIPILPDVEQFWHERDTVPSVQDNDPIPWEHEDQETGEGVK
MITF inh: inhibitors of human MITF; O75030; 650,000 tested, 0.91% active; inhibition, % at 2.6 µM; AlphaScreen MITF homodimerization, bead proximity signal; in the data active means inhibition above about 50%;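 further: 0% = vehicle wells with protein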
FBW7 activator: human FBW7 E3 ligase activation, primary screen; AlphaScreen FBW7–phospho-cyclin E peptide binding, activator screen; normalized activity (activation), % at 26.1 µM; 650,000 tested, 0.13% active; AID 1259310; in the data active means normalized activity above about 1.9%;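 further: purified mutant Fbw7 with reduced substrate affinity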
TEAD-YAP block: TEAD-YAP interaction inhibition; HEK-TIYL cells, TEAD-Gal4/YAP UAS-luciferase luminescence; inhibition, % at 9.12 µM; 640,000 tested, 1.4% active; in the data active means inhibition above about 32%;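 further: 0% = median of test compound wells and 100% = reference inhibitor wells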
Active calls of the source: *. Rows were chosen to be rich in hits. Some 3.5% of all compounds tested hit in one or more screens of this group.

What do the screens show for `O=C(NCc1ccncc1)c1ccc(OC2CCN(C3CCOCC3)CC2)cc1`?
GPR151 ag: 0; MITF inh: -2; FBW7 activator: 0; TEAD-YAP block: 2

What do the screens show for `CN(C)CCCNC(=O)C(=O)NCC1OCCN1S(=O)(=O)c1ccc([N+](=O)[O-])cc1` (stereo unspecified)?
GPR151 ag: 2; MITF inh: 4; FBW7 activator: 0; TEAD-YAP block: 3

What do the screens show for `CCN(CC)C(=O)C1CCCN(c2nc(NCCCN3CCCC3=O)c3ncn(CCN4CCCC4=O)c3n2)C1` (stereo unspecified)?
GPR151 ag: -2; MITF inh: 3; FBW7 activator: 0; TEAD-YAP block: -1

Results for Cc1ccc(C2=NN(S(C)(=O)=O)C(c3ccccc3F)C2)cc1 (stereo unspecified) ?
GPR151 ag: 0; MITF inh: -3; FBW7 activator: 0; TEAD-YAP block: -40

What do the screens show for `CC1=C(C#N)C(=O)NC(=O)/C1=C\c1ccc(-c2ccc(C(=O)O)c(Cl)c2)o1`?
GPR151 ag: 0; MITF inh: 58*; FBW7 activator: 0; TEAD-YAP block: 6

Results for O=C(CNCc1ccccc1)Nc1ccc(N2CCCC2)cc1 ?
GPR151 ag: 0; MITF inh: 12; FBW7 activator: 1; TEAD-YAP block: -21

How did COc1cccc(NC2=C(Cl)C(=O)N(c3ccc(C)cc3)C2=O)c1 do in these assays?
GPR151 ag: -1; MITF inh: 11; FBW7 activator: 0; TEAD-YAP block: 4

What do the screens show for `O=C(CNc1ccc(I)cc1)N/N=C/c1ccc(O)cc1O`?
GPR151 ag: -1; MITF inh: 10; FBW7 activator: 0; TEAD-YAP block: 56*

How did COc1c(NC(=O)Nc2ccccc2C)cc([N+](=O)[O-])c(OC)c1C do in these assays?
GPR151 ag: 1; MITF inh: 6; FBW7 activator: 0; TEAD-YAP block: 45*

How did O=C1CCCN1CCCNc1nc(N2CCCC2CO)nc2c1ncn2-c1ccsc1 (stereo unspecified) do in these assays?
GPR151 ag: -1; MITF inh: 12; FBW7 activator: 0; TEAD-YAP block: 42*

How did CCOc1ccc(CC(=O)NCc2ccccc2)cc1 do in these assays?
GPR151 ag: 1; MITF inh: -2; FBW7 activator: 0; TEAD-YAP block: 37*

How did COc1cc(C2C=C(c3ccccc3)Nc3ncnn32)cc(OC)c1OC (stereo unspecified) do in these assays?
GPR151 ag: 0; MITF inh: 11; FBW7 activator: 0; TEAD-YAP block: 61*

Results for CCCCn1c(O)c(C2=c3ccccc3=NC2=O)c2ccccc21 ?
GPR151 ag: -2; MITF inh: 26; FBW7 activator: 0; TEAD-YAP block: 13

How did COc1cc(OC)cc(C(=O)Nc2ccc(N3CCN(C(=O)C(C)C)CC3)cc2)c1 do in these assays?
GPR151 ag: -1; MITF inh: -2; FBW7 activator: 0; TEAD-YAP block: 47*

Results for O=C(NC1CC1)c1csc(N2CCC(N3CCOCC3)CC2)n1 ?
GPR151 ag: -2; MITF inh: 7; FBW7 activator: 0; TEAD-YAP block: 1

How did COc1ccc(-c2nc(NCCOc3ccccc3)c3ncn(CCN4CCCC4=O)c3n2)cc1 do in these assays?
GPR151 ag: -1; MITF inh: 11; FBW7 activator: 0; TEAD-YAP block: 34*

Results for COc1cc(SC)ccc1C(=O)N1CCN(Cc2ccc3c(c2)OCO3)CC1 ?
GPR151 ag: 1; MITF inh: 7; FBW7 activator: 0; TEAD-YAP block: 32*

How did Cn1cc(-c2ccc3cnc(Nc4ccc(-n5cnc(-c6ccncc6)n5)cc4)nc3c2)cn1 do in these assays?
GPR151 ag: -1; MITF inh: 14; FBW7 activator: 1; TEAD-YAP block: 45*

Results for Cc1ccc(S(=O)(=O)N(Cc2ccccn2)Cc2ccco2)cc1 ?
GPR151 ag: 0; MITF inh: 9; FBW7 activator: 0; TEAD-YAP block: -1

Results for CNC(=O)c1ccccc1Nc1cc(Nc2ccc(C(=O)N(C)C)cc2C)ncc1C(F)(F)F ?
GPR151 ag: 0; MITF inh: -4; FBW7 activator: 0; TEAD-YAP block: 73*

How did NC(=O)c1ccc(-c2csc3ccccc23)s1 do in these assays?
GPR151 ag: 1; MITF inh: 11; FBW7 activator: 0; TEAD-YAP block: -5

What do the screens show for `CCN(CC)c1nc(-c2ccc(C(C)(C)C)cc2)nc2ccccc12`?
GPR151 ag: -2; MITF inh: 5; FBW7 activator: 0; TEAD-YAP block: 58*

How did Cn1ncc(-c2ccnc(Nc3ccc(N4CCOCC4)cc3)c2)c1Nc1ccccc1 do in these assays?
GPR151 ag: 2; MITF inh: -4; FBW7 activator: -1; TEAD-YAP block: 20
